SMN2 splice up: qHTS Assay for Enhancers of SMN2 Splice Variant Expression | HEK293 SMN2-luciferase splicing reporter, luminescence, 30-36 h | 2.8% of 210,000 active | Potency, µM (highest dose often 46.1 µM), usual class: activators; also: nearly all actives have a fitted effect of over 55% in size
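HEK293 cells carry an SMN2 […]–luciferase reporter in which exon 7 inclusion puts luciferase in frame. Cells were plated 10-12 h before compound addition, then incubated 30-36 h at 37C. ONE-Glo luminescence was read; sodium butyrate at 4.5 mM final served as control.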
Rab9 prom act: qHTS Assay for Rab9 Promoter Activators; Potency, µM (series often up to 9.22 µM), usual class: activators; 2.8% of 320,000 active; AID 485297, 2010; Huh7 Rab9 promoter-luciferase reporter, luminescence, 24 h; also: nearly all actives have a fitted effect of over 60% in size
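Cells were plated at 1500 per well in reduced-serum medium with 10% FBS and left 2 h. Compound in DMSO was then added for 24 h at 37 °C. Reporter signal was read by luminescence after 10 min with luciferase detection reagent.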
ELG1 genotoxic: qHTS screen for small molecules that induce genotoxicity in human embryonic kidney (HEK293T) cells expressing luciferase-tagged ELG1; Potency, µM (series often up to 46 µM), usual class: activators; AID 504466, 2011; 1.3% of 330,000 active; HEK293T ELG1-luciferase reporter, luminescence, 16 h; also: nearly all actives have a fitted effect of over 60% in size
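Reporter readout depends on ELG1 protein level, which increases with genetic stress. After 16 hr compound exposure at 37 °C, luciferase activity was quantified using ONE-Glo.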
NPC1 prom act: qHTS Assay for NPC1 Promoter Activators | 2.4% of 320,000 active | AID 485313, 2010 | Potency, µM (doses to about 9.22 µM), most hits filed as activators | Huh7 NPC1 promoter luciferase reporter, 24 h; also: nearly all actives have a fitted effect of over 60% in size
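Luciferase expression driven by the NPC1 promoter was measured in stably transfected Huh7 cells after a 24 h compound incubation, using a luciferase reagent and a luminescence read.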
FLuc counter: qHTS profiling assay for firefly luciferase inhibitor/activator using purifed enzyme and Km concentrations of substrates (counterscreen for miR-21 project); Potency, µM (top dose mostly 57.5 µM), most hits filed as inhibitors; purified FLuc, Km substrates, luminescence inhibition; Luciferin 4-monooxygenase (Photinus pyralis), P08659; 6.9% of 360,000 active; also: nearly all actives have a fitted effect of over 55% in size
Target sequence (P08659 whole entry, looked up): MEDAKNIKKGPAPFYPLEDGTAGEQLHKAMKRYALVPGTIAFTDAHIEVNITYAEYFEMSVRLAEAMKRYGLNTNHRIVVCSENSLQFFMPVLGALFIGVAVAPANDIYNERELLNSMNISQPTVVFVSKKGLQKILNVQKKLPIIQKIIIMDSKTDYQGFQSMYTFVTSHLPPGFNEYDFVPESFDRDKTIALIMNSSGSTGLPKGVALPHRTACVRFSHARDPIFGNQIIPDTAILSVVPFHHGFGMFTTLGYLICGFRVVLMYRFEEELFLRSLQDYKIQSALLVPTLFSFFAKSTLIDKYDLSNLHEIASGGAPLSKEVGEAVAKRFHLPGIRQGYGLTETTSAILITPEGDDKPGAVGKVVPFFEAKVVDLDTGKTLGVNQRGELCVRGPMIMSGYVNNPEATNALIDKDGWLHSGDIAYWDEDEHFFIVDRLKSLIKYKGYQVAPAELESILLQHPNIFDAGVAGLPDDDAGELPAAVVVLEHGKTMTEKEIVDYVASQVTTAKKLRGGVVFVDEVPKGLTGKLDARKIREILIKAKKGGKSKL
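Purified P. pyralis luciferase (10nM final) with 10uM D-luciferin and 10uM ATP (Km levels) in 50mM Tris acetate pH 7.5, 10mM Mg acetate, 0.01% Tween-20, 0.05% BSA; qHTS 6-point titration, ~60 µM downward; luminescence read.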
Numbers stand for hits; 0 = inactive; ? = inconclusive; - = no result given; [ ] = remark or other dose. Sampled rows, rich in hits. Any-hit rate of the full collection: about 7.4%. Calls follow the shape of the dose curve; as a rule, active = well fitted curve in the direction sought with a large enough effect; inconclusive = small, poorly fitted or top-dose-only effect, or another doubt; inactive = no such curve, though single readings can be large; an effect the other way counts as inactive or inconclusive.

SMILES	SMN2 splice up	Rab9 prom act	ELG1 genotoxic	NPC1 prom act	FLuc counter
CC(C)(C)OC(=O)NN1CC(=O)N2Cc3[nH]c4ccccc4c3C[C@H]2C1=O	-	0	0	0	0
CN1N=C2c3ccccc3CCC2C1c1ccc(Cl)cc1 (stereo not given)	-	?	?	?	11µM
CC(=O)c1ccc(S(=O)(=O)Nc2cccc(-c3ccc(N4CCOCC4)nn3)c2)cc1	-	?	0	?	2.7µM
CCC(=O)Nc1ccc(Br)cn1	-	0	0	0	0
O=S(=O)(Nc1cccc2c1CCCC2)c1ccc(Cl)cc1	0	0	0	0	0
Cc1ccc(/C=C/C(=O)N2CCCN(C(=O)/C=C/c3ccc(C)cc3)CC2)cc1	?	0	0	0	10.7µM
CCOC(=O)C1(Cc2ccc(OC)cc2)CCN(C(=O)c2cc3ccccc3[nH]2)CC1	0	0	0	0	15µM
COc1ccc(C(c2sc3ncnn3c2O)N2CCN(c3ccccc3F)CC2)cc1OC (stereo not given)	0	0	?	0	7.6µM
COc1ccc(C(=O)NNC(=S)NC(=O)c2cc(-c3ccccc3)nc3ccccc23)cc1	0	0	0	0	12µM
Clc1ccc(OCc2cn3cccnc3n2)c2ncccc12	11µM	?	16µM	?	?
Cc1cc(NC(=O)Cc2ccccc2)no1	0	0	0	0	0
Cc1sc(=NC(=O)c2ccco2)n(C)c1-c1ccc(F)cc1	3.5µM	2µM	?	2.8µM	2.4µM
Cc1csc(NC(=O)c2ccc(OCC3CCCO3)cc2)n1 (stereo not given)	1.4µM	0.45µM	0	?	5.4µM
Cc1ccc(C(=O)NCCOc2ccc(Cl)cc2)cc1	-	0	?	?	24µM
O=C(COc1ccc(Br)cc1)NCc1cn2ccccc2n1	-	0	0	0	0
O=C(CSc1nnc(-c2cccs2)o1)c1cccs1	0	2.82µM	?	1.58µM	9.53µM
O=[N+]([O-])c1ccc(Cl)c(S(=O)(=O)Nc2ccc(-c3ccc(N4CCCC4)nn3)cc2)c1	-	0	0	0	21µM
O=C(Nc1ccc(N2CCOCC2)cc1)c1c(F)cccc1Cl	0	0	0	0	0
Clc1cccc(/C=N/Nc2nc(Cl)nc3ccccc23)c1	22µM	4µM	?	2.8µM	4.8µM
COC(=O)/C=C(\C)N=Nc1c(O)[nH]c2ccccc12	-	0	0	0	23.9µM
O=C(CCc1nnc(CCCCc2ccccc2)o1)N(CCO)Cc1ccccc1	-	0	0	0	0
Cc1ccc(C(=O)NCCCc2ccccc2)s1	13µM	?	?	4µM	21µM
Cc1cc(Cl)ccc1OCC(=O)NNC(=O)c1cnccn1	0	0	0	0	17µM
Cc1ccc(NC(=O)c2cc(-n3cnnc3)ccc2Cl)c(C)c1	0	0	0	0	0
O=S(=O)(c1ccccc1)n1ccc(-c2cnc(-c3ccccc3)s2)n1	0	?	?	?	15.1µM
SMILES	SMN2 splice up	Rab9 prom act	ELG1 genotoxic	NPC1 prom act	FLuc counter
CC(=O)N1CCCc2cc(S(=O)(=O)Nc3ccccc3C)ccc21	-	0	0	0	0
COc1ccccc1NC(=O)C1=C(C)Nc2nc3ccccc3n2C1c1cccc(OC)c1OC (stereo not given)	0	-	-	-	0
Cc1cc(C)c(NC(=O)COc2ccccc2C(=O)Nc2ccc3c(c2)oc2ccccc23)c(C)c1	0	0	0	0	13µM
O=C(Nc1cccnc1)c1cc(-c2cccs2)on1	0	?	0	0	1.69µM
CCOC(=O)C(C)Oc1cccc2c(=O)n(CC(=O)NCc3ccc(F)cc3)ccc12 (stereo not given)	-	0	?	0	0
COc1cc(NC(=O)CSC2=Nc3ccccc3N=C(c3ccc(F)cc3)C2)cc(OC)c1	-	-	-	-	0
C[C@@H]1CN([C@@H](C)CO)C(=O)Cc2cc(NS(=O)(=O)c3cn(C)cn3)ccc2O[C@@H]1CN(C)C(=O)Nc1ccccc1	-	-	0	-	-
CC1=CN2C(=N)/C(=C/c3ccc(C)o3)C(=O)N=C2S1	2.8µM	0.79µM	?	1.6µM	1.2µM
CCOC(=O)CC(=O)Nc1ccc(C(=O)OCC)cc1	0	0[1.84 µM]	0	0	0
CCc1ccc(CNC(=O)c2ccc3c(c2)nc2n3CCCCC2)cc1	-	-	-	-	13.5µM
COc1ccc(-c2nn(-c3ccccc3)cc2C2NC(=O)NC(C)=C2C(=O)OC(C)C)cc1Cl (stereo not given)	0	-	-	-	0
Fc1ccccc1C1CC(c2ccco2)=Nc2ccccc2S1 (stereo not given)	-	0	?	0	21µM
O=C(/C=C/c1cccs1)Nc1nccs1	13µM	2.2µM	18µM	1.8µM	?
O=C(c1ncn[nH]1)N1CCN(c2nc(-c3ccccc3)cs2)CC1	0	0	0	0	?
Cc1cc(C)c(C(=O)CSc2nnc(C)c(=O)[nH]2)cc1C	0	0	0	0	?
CCOc1ccc(/C=N/NC(=O)c2ccccc2NC(=O)c2ccc(OC)cc2)cc1	0	?	0	?	0.379µM
CS(=O)(=O)c1cccc(NC(=O)c2ccc(Cl)c(Cl)c2)c1	-	0	0	0	19µM
C/C(=N\Nc1ccc(F)cc1F)c1cccs1	0	0	?	0	19µM
CC(=O)N/N=C/c1c(C)[nH]n(-c2ccccc2)c1=O	0	0	0	0	0
Cc1csc(NC(=O)c2sc3nc(-c4cccs4)ccc3c2N)n1	0	0	?	0	3.8µM
COc1ccc(S(=O)(=O)Nc2ccccc2OC)cc1NC(=O)c1cc2ccccc2oc1=O	-	3.98µM	?	3.98µM	12µM
CC(=O)c1ccc(S(=O)(=O)Nc2cccc(-c3ccc(N4CCCCCC4)nn3)c2)cc1	-	-	-	-	4.8µM
CN(CC1CCCN(CCc2ccccc2F)C1)C(=O)c1ccoc1 (stereo not given)	-	0	0	0	0
Cc1cc(C)cc(C(=O)NCCC(=O)N2CCC3(CC2)NCCc2[nH]cnc23)c1	-	0	0	0	0
CC(/C=C1\SC(=S)N(NC(=O)c2ccc(O)cc2)C1=O)=C\c1ccccc1	?	0	0	0	?
SMILES	SMN2 splice up	Rab9 prom act	ELG1 genotoxic	NPC1 prom act	FLuc counter
Cc1cc(C)c(NC(=O)c2sc3nc(C)cc(C)c3c2N)c(C)c1	0	-	-	-	0
C/C(=N\OC(=O)c1ccc(OC(C)C)cc1)c1ccc(C)c(C)c1	0	0	0	0	13.5µM
COc1ccc(C(=O)NCCc2cn3ccccc3n2)cc1	-	0	0	0	0
O=C(Oc1ccccc1Cl)c1ccc2c(=O)n3c(nc2c1)CCC3	-	0	?	0	16.9µM
O=[N+]([O-])c1ccc(/C=C/c2nc3ccc([N+](=O)[O-])cc3[nH]2)cc1	-	0	0	0	?
O=C(O)c1cccc(NC(=O)c2ccccc2NC(=O)c2ccccc2F)c1	-	0	0	0	10.7µM
